Data taken from PubChem BioAssay (Tox21).
Inconclusive results are not listed. The source made the active and inactive calls. Unless noted, calls come from the whole dose curve; as a rule, active = well fitted curve in the direction sought with a large enough effect in the repeat runs; inconclusive = weak or mixed curves; inactive = no such curve, though single readings can be large; an effect the other way counts as inactive or inconclusive.

Assays:
[1] = qHTS assay to identify aromatase inhibitors - cell viability counter screen (AID 743084);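 note: cells stimulated with testosterone during compound exposure; nearly all actives have a fitted effect of over 55% in size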
[2] = target: Aryl hydrocarbon receptor (Homo sapiens) (UniProt P35869); experiment: qHTS assay to identify small molecule that activate the aryl hydrocarbon receptor (AhR) signaling pathway (AID 743085);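 note: HG2L7.5c1 human HepG2 liver cells with stably integrated DRE-driven firefly reporter; series mostly up to about 70 µM; nearly all actives have a fitted effect of over 15% in size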
Aryl hydrocarbon receptor (Homo sapiens), sequence (P35869 whole entry, looked up): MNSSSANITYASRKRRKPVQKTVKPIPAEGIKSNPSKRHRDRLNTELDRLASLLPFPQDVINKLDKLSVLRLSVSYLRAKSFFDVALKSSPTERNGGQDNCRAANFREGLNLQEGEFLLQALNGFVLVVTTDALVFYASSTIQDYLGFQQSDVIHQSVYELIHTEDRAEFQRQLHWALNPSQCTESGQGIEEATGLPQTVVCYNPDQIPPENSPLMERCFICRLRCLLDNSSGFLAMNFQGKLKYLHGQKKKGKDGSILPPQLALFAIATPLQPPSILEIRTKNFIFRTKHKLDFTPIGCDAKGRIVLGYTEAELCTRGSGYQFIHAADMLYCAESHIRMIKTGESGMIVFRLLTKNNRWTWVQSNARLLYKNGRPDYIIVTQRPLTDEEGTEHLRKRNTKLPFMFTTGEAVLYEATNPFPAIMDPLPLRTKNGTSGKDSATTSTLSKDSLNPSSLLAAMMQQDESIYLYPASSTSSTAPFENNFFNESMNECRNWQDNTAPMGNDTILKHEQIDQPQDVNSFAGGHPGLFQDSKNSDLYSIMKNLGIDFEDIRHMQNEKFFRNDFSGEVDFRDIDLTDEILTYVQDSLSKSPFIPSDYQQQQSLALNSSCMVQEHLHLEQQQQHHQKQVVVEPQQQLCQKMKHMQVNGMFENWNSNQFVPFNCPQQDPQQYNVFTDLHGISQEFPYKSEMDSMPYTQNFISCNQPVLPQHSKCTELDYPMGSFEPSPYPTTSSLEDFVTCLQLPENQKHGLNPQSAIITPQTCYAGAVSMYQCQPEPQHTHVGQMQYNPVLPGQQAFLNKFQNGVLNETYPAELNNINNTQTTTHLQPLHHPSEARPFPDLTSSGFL
Outline: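 Luminescence (ONE-Glo) from a dioxin-responsive-element luciferase reporter in HG2L7.5c1 HepG2 cells after 24 hr compound exposure at 37C; viability measured by CellTiter-Fluor fluorescence beforehand.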

[3] = qHTS assay to identify small molecule that activate the aryl hydrocarbon receptor (AhR) signaling pathway - cell viability counter screen (AID 743086);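 note: HepG2 liver cells carrying the AhR DRE luciferase reporter; series mostly up to about 70 µM; nearly all actives have a fitted effect of over 45% in size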
Outline: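 Cytotoxicity counter screen: CellTiter-Fluor signal (30 min, 37 C) in 4000 HepG2 cells/well carrying the DRE-luciferase reporter, following 24 h compound exposure at 37 C.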

[4] = qHTS assay to identify small molecule antagonists of the peroxisome proliferator-activated receptor gamma (PPARg) signaling pathway - cell viability counter screen (AID 743194); note: nearly all actives have a fitted effect of over 55% in size
Outline: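 Viability was measured as CellTiter-Glo luminescence in GeneBLAzer PPARg UAS-bla HEK293H cells. These cells had been exposed 17 h at 37 C to compounds together with rosiglitazone at 50 nM final, with the beta-lactamase readout taken in the same wells.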

[5] = qHTS assay for small molecule agonists of the antioxidant response element (ARE) signaling pathway (AID 743202; active = well fitted activation curve with a large enough effect in the signal ratio in the repeat runs, not every such curve was filed as active; the % refers to the signal ratio)
Outline: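 Beta-lactamase reporter activity, read as fluorescence intensity, reflects ARE/Nrf2 pathway induction in HepG2 cells after 16 h compound exposure at 37 C; substrate loading was 2 h at room temperature.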

[6] = qHTS assay for small molecule agonists of the antioxidant response element (ARE) signaling pathway - cell viability counter screen (AID 743203; calls by dose curve; note: nearly all actives have a fitted effect of over 55% in size)
Outline: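 Measured in the same wells as the beta-lactamase ARE reporter, this read-out is CellTiter-Glo luminescence from HepG2 ARE-bla cells given compounds for 16 hrs.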

[7] = qHTS assay for small molecule activators of the heat shock response signaling pathway - cell viability counter screen (AID 743209); note: nearly all actives have a fitted effect of over 50% in size
Outline: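 Same-well multiplex: after 2.5 h room-temperature incubation with LiveBLAzer B/G substrate and fluorescence reading, CellTiter-Glo reagent was added to HSE-bla HeLa cells that had received compound for 5 h at 37 C; luminescence read after 30 min.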

[8] = qHTS assay for small molecule activators of the heat shock response signaling pathway (AID 743210; active = well fitted activation curve with a large enough effect in the signal ratio in the repeat runs, with a control signal flat, not every such curve was filed as active; the % refers to the signal ratio;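 note: HeLa cells with beta-lactamase reporter driven by heat shock elements; series mostly up to about 63 µM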)
Outline: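 Fluorescence from a cleaved B/G FRET substrate (2.5 h, room temp) reports HSE-driven beta-lactamase in HeLa cells treated 5 h at 37 C with DMSO-dissolved compounds.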

[9] = qHTS assay to identify small molecule agonists of the peroxisome proliferator-activated receptor delta (PPARd) signaling pathway - cell viability counter screen (AID 743211); note: nearly all actives have a fitted effect of over 55% in size
Outline: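 Viability was measured as CellTiter-Glo luminescence (30 min, room temperature) in the same wells as the beta-lactamase readout. GeneBLAzer PPARd UAS-bla HEK293H cells received compound after 5 h plating and were incubated 17 h at 37 C.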

[10] = target: Peroxisome proliferator-activated receptor delta (Homo sapiens) (UniProt Q03181); experiment: qHTS assay to identify small molecule agonists of the peroxisome proliferator-activated receptor delta (PPARd) signaling pathway (AID 743212; calls by dose curve)
Peroxisome proliferator-activated receptor delta (Homo sapiens), sequence (Q03181 whole entry, looked up): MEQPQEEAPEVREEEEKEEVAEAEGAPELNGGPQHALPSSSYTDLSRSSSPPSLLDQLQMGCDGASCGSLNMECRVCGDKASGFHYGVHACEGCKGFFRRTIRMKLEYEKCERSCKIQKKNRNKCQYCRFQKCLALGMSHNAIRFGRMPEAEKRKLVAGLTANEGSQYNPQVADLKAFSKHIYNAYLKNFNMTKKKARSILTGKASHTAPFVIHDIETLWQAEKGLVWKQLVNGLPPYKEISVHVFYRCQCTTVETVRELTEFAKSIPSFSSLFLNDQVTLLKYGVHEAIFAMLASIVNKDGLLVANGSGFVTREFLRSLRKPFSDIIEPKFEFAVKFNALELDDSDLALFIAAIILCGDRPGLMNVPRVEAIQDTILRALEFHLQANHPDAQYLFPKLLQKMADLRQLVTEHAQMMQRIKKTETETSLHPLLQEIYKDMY
Outline: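 Steps: seed PPARd-bla HEK293H cells; incubate 5 h, 37 C, 5% CO2; add compounds in DMSO; incubate, 37 C; add LiveBLAzer B/G FRET substrate; hold 2 h at room temperature; measure fluorescence.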

[11] = qHTS assay to identify small molecule antagonists of the peroxisome proliferator-activated receptor delta (PPARd) signaling pathway - cell viability counter screen (AID 743213); note: nearly all actives have a fitted effect of over 50% in size
Outline: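 PPARd-bla HEK293H cells were treated with compounds plus agonist L165041 (300 nM final) for 17 h at 37 C. Viability was then read in the same wells by CellTiter-Glo luminescence after 30 min at room temperature.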

[12] = target: Peroxisome proliferator-activated receptor delta (Homo sapiens) (UniProt Q03181); experiment: qHTS assay to identify small molecule antagonists of the peroxisome proliferator-activated receptor delta (PPARd) signaling pathway (AID 743215; active = well fitted inhibition curve with a large enough effect in the signal ratio in the repeat runs, not every such curve was filed as active; the % refers to the signal ratio;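 note: cells stimulated with agonist L165041 at 300 nM final during compound exposure; series mostly up to about 62 µM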)
Outline: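 Fluorescence from cleaved LiveBLAzer B/G FRET substrate (2 h, room temperature) reports PPARd-driven beta-lactamase in HEK293H UAS-bla cells. Cells had been treated 17 h at 37 C with compound plus 300 nM final L165041.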

[13] = qHTS assay to identify small molecule agonists of the farnesoid-X-receptor (FXR) signaling pathway - cell viability counter screen (AID 743218); note: nearly all actives have a fitted effect of over 45% in size
Outline: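 Readout: CellTiter-Glo luminescence, 30 min RT, multiplexed after the FXR-bla FRET reading. HEK 293T FXR-UAS-bla cells received compound 5 h post-plating and were incubated 16 h at 37 C.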

[14] = qHTS assay to identify small molecule antagonists of the farnesoid-X-receptor (FXR) signaling pathway - cell viability counter screen (AID 743221; active = well fitted cell-killing curve with a large enough effect in the repeat runs, not every such curve was filed as active; note: nearly all actives have a fitted effect of over 50% in size)
Outline: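 Cytotoxicity counter screen run in the FXR-bla reporter wells: HEK 293T cells exposed to compound with 50 uM (final) chenodeoxycholic acid for 16 h, 37 C, then viability measured by CellTiter-Glo luminescence after 30 min, room temperature.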

[15] = target: Peroxisome proliferator-activated receptor gamma (Homo sapiens) (UniProt P37231); experiment: qHTS assay to identify small molecule agonists of the peroxisome proliferator-activated receptor gamma (PPARg) signaling pathway (AID 743094; active = well fitted activation curve with a large enough effect in the signal ratio in the repeat runs, not every such curve was filed as active; the % refers to the signal ratio)
Peroxisome proliferator-activated receptor gamma (Homo sapiens), sequence (P37231 whole entry, looked up): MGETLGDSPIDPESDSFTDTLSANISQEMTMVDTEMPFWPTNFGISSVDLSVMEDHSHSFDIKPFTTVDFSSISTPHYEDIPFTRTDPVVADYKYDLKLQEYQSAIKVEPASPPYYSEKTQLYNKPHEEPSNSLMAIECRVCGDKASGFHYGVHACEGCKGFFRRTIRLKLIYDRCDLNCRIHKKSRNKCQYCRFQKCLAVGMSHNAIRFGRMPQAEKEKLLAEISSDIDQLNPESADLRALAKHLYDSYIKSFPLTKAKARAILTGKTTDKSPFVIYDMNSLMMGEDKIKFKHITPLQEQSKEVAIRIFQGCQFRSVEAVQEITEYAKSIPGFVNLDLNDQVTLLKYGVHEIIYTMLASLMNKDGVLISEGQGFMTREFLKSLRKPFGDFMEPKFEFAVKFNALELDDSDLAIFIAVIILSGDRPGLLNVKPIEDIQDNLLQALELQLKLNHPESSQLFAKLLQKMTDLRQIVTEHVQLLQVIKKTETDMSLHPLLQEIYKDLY
Outline: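 Cell-based bla reporter, HEK293H background, PPARg-driven UAS. Pre-incubation 5 h, 37C, 5% CO2. Compound 17 h, 37C. Substrate 1 h RT; fluorescence.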

[16] = target: Peroxisome proliferator-activated receptor gamma (Homo sapiens) (UniProt P37231); experiment: qHTS assay to identify small molecule antagonists of the peroxisome proliferator-activated receptor gamma (PPARg) signaling pathway (AID 743191; calls by dose curve; note: series mostly up to about 63 µM; nearly all actives have a fitted effect of over 30% in size)
Outline: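 Beta-lactamase reporter under UAS control in HEK293H PPARg-bla cells; compound treatment 17 h at 37C. Read-out: fluorescence intensity after 1 h room-temperature incubation with LiveBLAzer B/G FRET substrate.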

[17] = target: Vitamin D3 receptor (Homo sapiens) (UniProt P11473); experiment: qHTS assay to identify small molecule antagonists of the vitamin D receptor (VDR) signaling pathway (AID 743223; active = well fitted inhibition curve with a large enough effect in the signal ratio in the repeat runs, not every such curve was filed as active; the % refers to the signal ratio)
Vitamin D3 receptor (Homo sapiens), sequence (P11473 whole entry, looked up): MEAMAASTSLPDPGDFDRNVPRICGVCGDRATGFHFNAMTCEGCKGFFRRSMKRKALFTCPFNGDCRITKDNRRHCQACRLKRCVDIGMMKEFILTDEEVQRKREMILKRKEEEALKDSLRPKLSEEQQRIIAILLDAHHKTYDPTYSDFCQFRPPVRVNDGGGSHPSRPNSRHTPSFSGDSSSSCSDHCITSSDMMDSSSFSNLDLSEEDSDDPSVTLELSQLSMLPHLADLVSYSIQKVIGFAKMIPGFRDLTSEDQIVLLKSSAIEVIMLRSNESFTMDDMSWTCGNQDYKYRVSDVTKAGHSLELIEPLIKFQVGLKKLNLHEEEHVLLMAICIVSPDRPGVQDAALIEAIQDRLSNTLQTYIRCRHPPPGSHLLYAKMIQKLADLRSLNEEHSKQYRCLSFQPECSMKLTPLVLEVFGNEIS
Outline: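 Antagonist mode: compound added to VDR-bla cells alongside agonist 1alpha,25-dihydroxyvitamin D3 (3 nM final), incubation 16 h at 37C. Read-out is LiveBLAzer FRET fluorescence, 2 h at room temperature.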

[18] = target: Bile acid receptor (Homo sapiens) (UniProt Q96RI1); experiment: qHTS assay to identify small molecule antagonists of the farnesoid-X-receptor (FXR) signaling pathway (AID 743217; active = well fitted inhibition curve with a large enough effect in the signal ratio in the repeat runs, not every such curve was filed as active; the % refers to the signal ratio)
Bile acid receptor (Homo sapiens), sequence (Q96RI1 whole entry, looked up): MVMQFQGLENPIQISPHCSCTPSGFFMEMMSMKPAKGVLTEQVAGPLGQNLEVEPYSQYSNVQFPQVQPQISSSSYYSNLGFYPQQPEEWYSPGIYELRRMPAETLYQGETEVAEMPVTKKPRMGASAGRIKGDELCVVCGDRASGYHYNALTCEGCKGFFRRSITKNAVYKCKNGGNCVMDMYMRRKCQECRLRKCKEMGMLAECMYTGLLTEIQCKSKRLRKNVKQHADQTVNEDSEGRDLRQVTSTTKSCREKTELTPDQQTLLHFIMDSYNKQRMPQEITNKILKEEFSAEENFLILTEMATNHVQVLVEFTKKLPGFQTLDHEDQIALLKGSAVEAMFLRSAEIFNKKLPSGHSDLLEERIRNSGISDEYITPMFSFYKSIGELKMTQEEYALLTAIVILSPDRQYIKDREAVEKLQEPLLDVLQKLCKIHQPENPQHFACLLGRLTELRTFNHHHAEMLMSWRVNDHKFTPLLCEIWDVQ
Outline: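 FRET fluorescence after 2 h room-temperature LiveBLAzer loading gives the readout. Prior step: FXR-bla HEK 293T cells, seeded and incubated 5 h, received test compounds plus 50 uM final CDCA for 16 h at 37 °C.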

[19] = target: Bile acid receptor (Homo sapiens) (UniProt Q96RI1); experiment: qHTS assay to identify small molecule agonists of the farnesoid-X-receptor (FXR) signaling pathway (AID 743220; active = well fitted activation curve with a large enough effect in the signal ratio in the repeat runs, not every such curve was filed as active; the % refers to the signal ratio)
Outline: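 FXR-UAS-bla HEK 293T cells carrying a UAS-driven beta-lactamase reporter were plated for 5 h at 37C/5% CO2, then exposed to DMSO-dissolved Tox21 10K compounds for 16 h at 37C. A LiveBLAzer B/G FRET substrate was loaded for 2 h at room temperature before fluorescence reading.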

[20] = target: Vitamin D3 receptor (Homo sapiens) (UniProt P11473); experiment: qHTS assay to identify small molecule agonists of the vitamin D receptor (VDR) signaling pathway (AID 743222; calls by dose curve)
Outline: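 Following 4 h attachment at 37C, VDR-bla cells (2,000 per well) received DMSO-dissolved compounds or controls. After 16 h incubation, LiveBLAzer B/G FRET substrate was added and fluorescence read 2 h later at room temperature.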

Measured: Potency

O=C(O)COC(=O)Cc1ccccc1Nc1c(Cl)cccc1Cl
not listed: [15] | [16] | [17] | [18] | [19] | [20]
inactive: all other assays above

CC[C@H](C)[C@H](N)C(=O)O
not listed: [3] | [6] | [7] | [10] | [12] | [18] | [19] | [20]
inactive: all other assays above

CN1CCC[C@@H]1c1cccnc1
not listed: [3] | [8] | [10] | [12] | [18] | [19] | [20]
inactive: all other assays above

C[C@@H](C1=C(CCN(C)C)Cc2ccccc21)c1ccccn1
not listed: [5] | [13] | [15] | [16]
inactive: all other assays above

CCN(CC)CCNC(C(=O)OCCC(C)C)c1ccccc1 (configuration not stated)
not listed: [3] | [7] | [11] | [12] | [18] | [19]
inactive: all other assays above

CN1CCC(=C2c3ccccc3CCc3sccc32)CC1
inactive: [1] | [2] | [15] | [16] | [7] | [10] | [12] | [19]

CCCCC(CC)COCCCN (configuration not stated)
not listed: [8] | [11] | [13] | [15] | [16] | [17] | [19] | [20]
inactive: all other assays above

C=CCCCCCC
inactive: [1] | [2] | [15] | [16] | [4] | [5] | [7] | [11] | [18] | [13] | [19]

COC(=O)CSc1cc(N=c2sc(=O)n3n2CCCC3)c(F)cc1Cl
not listed: [3] | [5] | [11] | [13]
inactive: all other assays above

CC(=O)Nc1ccc(/C=N/NC(N)=S)cc1
not listed: [3] | [18] | [19] | [20]
inactive: all other assays above

O=C(O)c1cccc(N(Cc2cccnc2)c2ccc(OC(F)F)c(OC(F)F)c2)c1
inactive: [1] | [2] | [3] | [4] | [7] | [8] | [9] | [11] | [12] | [13] | [14]

Cc1cc(CC(=O)O)c(C)n1-c1ccc(Cl)cc1
not listed: [5] | [6] | [10] | [12] | [15] | [16] | [17] | [20]
inactive: all other assays above

N[C@H]1C(O)O[C@H](CO)[C@H](O)[C@@H]1O (some centres not stated)
not listed: [3] | [18] | [19]
inactive: all other assays above
